# About 160 (5.9%) of roughly 2,700 compounds showed an effect of 50% or more. Only a selection was taken, and strong results are over-represented in it overall.
# Target: Nonstructural protein 3 (Zika virus) (UniProt A0A024AXB9)
# [1] = PRVABC59, Concentration 15.0 uM, Number of replicates 1.0
# Nonstructural protein 3 (Zika virus), sequence (A0A024AXB9 as listed by the source): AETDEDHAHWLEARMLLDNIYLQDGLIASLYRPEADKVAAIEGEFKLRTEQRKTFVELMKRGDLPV
structure (smiles),measurement,setting,value
CCCC[C@H](NC(C)=O)C(=O)N[C@H](C(=O)Nc1cccc(C(N)=O)c1)c1ccc(OCc2ccccc2)cc1,inhibition,"PRVABC59, Concentration 49.5 uM, Number of replicates 2.0, Standard deviation 1.5133642763760644 %",0.392%
same,inhibition,"PRVABC59, Concentration 99.01 uM, Number of replicates 2.0, Standard deviation 2.3397962878359877 %",3.8%
same,inhibition,"PRVABC59, Concentration 198.0 uM, Number of replicates 2.0, Standard deviation 2.8724328178638086 %",7.97%
NC(=O)c1cccc(NC(=O)[C@@H](NC(=O)c2ccc(Oc3ccc(C(F)(F)F)cc3)cc2)c2ccc(OCc3ccccc3)cc2)c1,inhibition,"PRVABC59, Concentration 49.5 uM, Number of replicates 2.0, Standard deviation 0.46044521626223894 %",6.3%
same,inhibition,"PRVABC59, Concentration 99.01 uM, Number of replicates 2.0, Standard deviation 0.010097036204057861 %",14.7%
same,inhibition,"PRVABC59, Concentration 198.0 uM, Number of replicates 2.0, Standard deviation 0.34129506399757725 %",30.3%
O=C(NCc1nnc(-c2ccccc2)o1)c1cc(Cl)ccc1NS(=O)(=O)c1ccc(Oc2ccccc2Cl)cc1,inhibition,[1],54.2%
O=C(NCc1coc(-c2ccccc2)n1)c1cc(Cl)ccc1NS(=O)(=O)c1ccc(Oc2ccccc2Cl)cc1,inhibition,[1],45.4%
O=C(NCc1ccc(-c2ccccc2)cc1)c1cc(Cl)ccc1NS(=O)(=O)c1ccc(Oc2ccccc2Cl)cc1,inhibition,[1],9%
O=C(NCc1ccccc1)c1cc(Cl)ccc1NS(=O)(=O)c1ccc(Oc2ccccc2Cl)cc1,inhibition,[1],11.2%
O=C(NCc1cccc(-c2ccccc2)c1)c1cc(Cl)ccc1NS(=O)(=O)c1ccc(Oc2ccccc2Cl)cc1,inhibition,[1],54.4%
O=C(NCc1ccccc1-c1ccccc1)c1cc(Cl)ccc1NS(=O)(=O)c1ccc(Oc2ccccc2Cl)cc1,inhibition,[1],13.1%
Cn1cccc(CN2CCC(c3c[nH]c4cccnc34)CC2)c1=O,inhibition,"PRVABC59, Concentration 49.5 uM, Number of replicates 2.0, Standard deviation 0.07177165759495889 %",-0.869%
same,inhibition,"PRVABC59, Concentration 99.01 uM, Number of replicates 2.0, Standard deviation 0.38070186159308106 %",1.77%
same,inhibition,"PRVABC59, Concentration 198.0 uM, Number of replicates 2.0, Standard deviation 0.010921765735719036 %",3.27%
O=C(c1cc(Cl)ccc1NS(=O)(=O)c1ccc(Oc2ccccc2Cl)cc1)N1CCNC(=O)C12CCCCC2,inhibition,[1],17.6%
COc1ccccc1[C@H](C)NC(=O)C1CCN(c2ccc(C=O)cc2)CC1,inhibition,"PRVABC59, Concentration 10.0 uM, Number of replicates 1.0",25.4%
Cc1cc(N)cc(CNC(=O)c2cccc(Cc3cccc4c(CO)cc(C)nc34)c2)c1,inhibition,"PRVABC59, Concentration 49.95 uM, Number of replicates 2.0, Standard deviation 0.660675115468642 %",22.4%
same,inhibition,"PRVABC59, Concentration 99.9 uM, Number of replicates 2.0, Standard deviation 1.0067445744655332 %",46.9%
Cc1cc(N)cc(CNc2cccc3c(CO)cc(C)nc23)c1,inhibition,"PRVABC59, Concentration 49.95 uM, Number of replicates 2.0, Standard deviation 0.17563299841544527 %",36.2%
same,inhibition,"PRVABC59, Concentration 99.9 uM, Number of replicates 2.0, Standard deviation 0.025091199030293523 %",52.6%
Cc1cc(CO)c2cccc(NCc3ccc(C(N)=O)cc3)c2n1,inhibition,"PRVABC59, Concentration 49.95 uM, Number of replicates 2.0, Standard deviation 0.6911398690966805 %",-7.9%
same,inhibition,"PRVABC59, Concentration 99.9 uM, Number of replicates 2.0, Standard deviation 1.6597447488203414 %",-2.82%
Cc1cc(N)cc(CNC(=O)Cc2cccc3c(CO)cc(C)nc23)c1,inhibition,"PRVABC59, Concentration 49.95 uM, Number of replicates 2.0, Standard deviation 1.6254724488978287 %",7.61%
same,inhibition,"PRVABC59, Concentration 99.9 uM, Number of replicates 2.0, Standard deviation 2.5640510708053585 %",31.2%
Cc1cc(CO)c2cccc(NCc3ccc(S(N)(=O)=O)cc3)c2n1,inhibition,"PRVABC59, Concentration 49.95 uM, Number of replicates 2.0, Standard deviation 2.3986730749821903 %",-5.11%
same,inhibition,"PRVABC59, Concentration 99.9 uM, Number of replicates 2.0, Standard deviation 1.886822696290366 %",-8.96%
Cc1cc(N)cc(CNC(=O)c2ccccc2Cc2cccc3c(CO)cc(C)nc23)c1,inhibition,"PRVABC59, Concentration 49.95 uM, Number of replicates 2.0, Standard deviation 0.03145975642768365 %",34.6%
same,inhibition,"PRVABC59, Concentration 99.9 uM, Number of replicates 2.0, Standard deviation 1.7408307334956623 %",60.7%
Cc1c(C(=O)N2CCC(n3cc(CO)nn3)CC2)[nH]c2cc(Cl)cc(Cl)c12,inhibition,"PRVABC59, Concentration 49.5 uM, Number of replicates 2.0, Standard deviation 1.4208906347015848 %",4.02%
same,inhibition,"PRVABC59, Concentration 99.01 uM, Number of replicates 2.0, Standard deviation 0.494827603753062 %",9.8%
same,inhibition,"PRVABC59, Concentration 198.0 uM, Number of replicates 2.0, Standard deviation 0.23449629857012413 %",15.6%
Cc1cc(CO)c2cccc(Cc3cccc(C(=O)Nc4cc(C)on4)c3)c2n1,inhibition,"PRVABC59, Concentration 49.95 uM, Number of replicates 2.0, Standard deviation 0.5505632705734445 %",18.4%
same,inhibition,"PRVABC59, Concentration 99.9 uM, Number of replicates 2.0, Standard deviation 1.053935557806211 %",51.2%
Cc1cc(CO)c2cccc(CC(=O)Nc3cc(C)on3)c2n1,inhibition,"PRVABC59, Concentration 49.95 uM, Number of replicates 2.0, Standard deviation 1.089187856250299 %",91.5%
same,inhibition,"PRVABC59, Concentration 99.9 uM, Number of replicates 2.0, Standard deviation 0.03053454880917251 %",93.2%
Cc1cc(CO)c2cccc(Cc3ccccc3C(=O)Nc3cc(C)on3)c2n1,inhibition,"PRVABC59, Concentration 49.95 uM, Number of replicates 2.0, Standard deviation 0.7445712834152752 %",-2.77%
same,inhibition,"PRVABC59, Concentration 99.9 uM, Number of replicates 2.0, Standard deviation 1.0119877161772735 %",0.512%
Cc1cc(CO)c2cccc(Cc3cccc(C(=O)Nc4cc(C)[nH]n4)c3)c2n1,inhibition,"PRVABC59, Concentration 49.95 uM, Number of replicates 2.0, Standard deviation 3.093641395210206 %",6.52%
same,inhibition,"PRVABC59, Concentration 99.9 uM, Number of replicates 2.0, Standard deviation 2.134087804085351 %",9.51%
Cc1cc(CO)c2cccc(CC(=O)Nc3cc(O)[nH]n3)c2n1,inhibition,"PRVABC59, Concentration 49.95 uM, Number of replicates 2.0, Standard deviation 0.5293246306718348 %",-5.29%
same,inhibition,"PRVABC59, Concentration 99.9 uM, Number of replicates 2.0, Standard deviation 0.9008701737196211 %",1.86%
Cc1cc(CO)c2cccc(CC(=O)Nc3cc(C)[nH]n3)c2n1,inhibition,"PRVABC59, Concentration 49.95 uM, Number of replicates 2.0, Standard deviation 1.1960706203468343 %",0.209%
same,inhibition,"PRVABC59, Concentration 99.9 uM, Number of replicates 2.0, Standard deviation 0.6463869966486608 %",7.1%
